Compound activity (PubChem)
Rows were chosen to be rich in hits. Some 3% of all compounds tested hit in one or more screens of this group.
Chronic BCR inh = qHTS Assay to Find Inhibitors of Chronic Active B-Cell Receptor Signaling | actives 0.05% (n = 340,000) | Potency, µM (doses to about 46.1 µM), hits mostly inhibitors | ABC-DLBCL IkBa-CBG/CBR reporter, luminescence ratio, 4 h; active = well fitted inhibition curve with a large enough effect in the signal ratio, with a control signal flat, not every such curve was filed as active; inconclusive = small, poorly fitted or top-dose-only effect, or effect the other way, or a change in a side signal; the % refers to the signal ratio
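Cell line TMD8 (human ABC DLBCL), stably expressing tet-inducible CBG68-IkBa fusion and CBR; IMDM/0.5% FBS; cpd up to 46 uM; dox induction, 4 h, 37C/5% CO2; dual luminescence; green/red ratio; MG132 control.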
hERG WT inh = qHTS for Inhibitors of KCHN2 3.1: Wildtype qHTS; Voltage-gated inwardly rectifying potassium channel KCNH2 (Homo sapiens), Q12809; U2OS, BacMam KCNH2, thallium flux FluxOr; active compounds read low; activity change, % at 1.84 µM; actives 0.37% (n = 340,000); AID 720551, 2013;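 active = maximum activity change below -70%; inconclusive = maximum activity change between -70% and -50%; inactive = maximum activity change above -50%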
Target sequence (Q12809 whole entry, looked up): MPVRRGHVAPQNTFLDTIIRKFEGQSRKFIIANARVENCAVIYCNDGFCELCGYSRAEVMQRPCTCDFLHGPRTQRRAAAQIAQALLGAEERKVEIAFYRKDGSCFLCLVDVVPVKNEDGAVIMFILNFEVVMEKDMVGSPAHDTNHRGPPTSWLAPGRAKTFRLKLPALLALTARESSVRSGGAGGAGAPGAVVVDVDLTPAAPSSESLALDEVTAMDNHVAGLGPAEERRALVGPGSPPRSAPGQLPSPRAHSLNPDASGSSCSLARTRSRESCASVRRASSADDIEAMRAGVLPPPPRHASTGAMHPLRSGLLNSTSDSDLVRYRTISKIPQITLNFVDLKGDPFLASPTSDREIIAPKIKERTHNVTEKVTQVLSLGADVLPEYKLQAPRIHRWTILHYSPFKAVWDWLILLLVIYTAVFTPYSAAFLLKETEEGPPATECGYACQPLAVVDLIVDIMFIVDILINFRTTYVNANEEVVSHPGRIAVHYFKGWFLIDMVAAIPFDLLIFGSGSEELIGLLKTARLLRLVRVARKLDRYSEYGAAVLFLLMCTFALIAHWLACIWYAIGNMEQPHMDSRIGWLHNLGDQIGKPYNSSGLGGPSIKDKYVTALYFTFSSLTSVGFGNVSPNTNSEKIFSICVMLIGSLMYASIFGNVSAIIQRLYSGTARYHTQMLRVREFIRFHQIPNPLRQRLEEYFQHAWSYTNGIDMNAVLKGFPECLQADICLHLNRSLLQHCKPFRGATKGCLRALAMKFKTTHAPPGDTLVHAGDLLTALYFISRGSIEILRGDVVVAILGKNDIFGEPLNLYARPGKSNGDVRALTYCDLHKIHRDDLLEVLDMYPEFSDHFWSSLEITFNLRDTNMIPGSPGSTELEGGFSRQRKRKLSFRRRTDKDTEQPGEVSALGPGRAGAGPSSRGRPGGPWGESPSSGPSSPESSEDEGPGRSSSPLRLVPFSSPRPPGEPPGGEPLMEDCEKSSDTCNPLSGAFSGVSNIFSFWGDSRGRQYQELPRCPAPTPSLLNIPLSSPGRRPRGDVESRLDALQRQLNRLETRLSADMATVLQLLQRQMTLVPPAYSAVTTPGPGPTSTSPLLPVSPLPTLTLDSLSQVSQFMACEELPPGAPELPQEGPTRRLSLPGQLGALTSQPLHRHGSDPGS
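U2OS cells were transduced with wild-type KCNH2 virus (2.03 x 10^8 / mL) for 4 h at room temperature, then cultured overnight at 37 C. Thallium flux was read with FluxOr dye. Rate constants were normalized to DMSO controls.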
LDHA block = qHTS assay for inhibitors of human lactate dehydrogenase. L-lactate dehydrogenase A chain (Homo sapiens), P00338. purified LDHA, NADH/diaphorase-resazurin fluorescence; active compounds read low. actives 0.15% (n = 480,000). AID 1347041, 2019. activity change, % (values are at about 110 or 230 µM); in the data active = activity change below about -30%; inconclusive = mostly about -25% to -30%
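Enzyme activity of human lactate dehydrogenase 5 (2 nM; 0.06 mM NADH, 0.2 mM pyruvate, 5 min, RT) is measured via a resazurin/diaphorase fluorescence readout of residual NADH.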
ALOX12 inh = Primary qHTS assay for inhibitors of human arachidonate 12S-lipoxygenase (ALOX12): Round 2; purified 12hLO, xylenol orange hydroperoxide absorbance; Potency, µM (series often up to 108 µM), hits mostly inhibitors; actives 1.1% (n = 580,000); active = well fitted inhibition curve with a large enough effect; inconclusive = small, poorly fitted or top-dose-only effect, or another doubt; inactive = no such curve, though single readings can be large or run the other way
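Purified human 12hLO at 150 nM in 25 mM Hepes, 0.01% Triton X-100, pH 7.0, preincubated 15 min at room temperature with compound. Reaction started with 40 uM arachidonic acid, 30 min at room temperature. Hydroperoxide measured by Fe-xylenol orange, 573/405 nm absorbance ratio.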
KCNH2 3.1 block = qHTS for Inhibitors of KCHN2 3.1: Mutant qHTS; Potassium voltage-gated channel subfamily H member 2, brain isoform KCNH2 3.1 (human); U2OS KCNH2 3.1, thallium flux FluxOr; active compounds read low; activity change, % (tested at about 1.8 µM); actives 0.95% (n = 340,000); AID 720553, 2013;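 active = maximum activity change below -70%; inconclusive = maximum activity change from -70% to -50%; inactive = maximum activity change above -50%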;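 also: thallium influx rate constant from kinetic fluorescence after stimulation buffer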
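FluxOr-based Tl+ influx in U2OS cells transduced with KCNH2 3.1 virus; rate constants normalized to DMSO controls.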
ClpP mod = qHTS Assay for Activators of ClpP; ATP-dependent Clp protease proteolytic subunit (Bacillus subtilis (strain 168)), P80244; purified B. subtilis ClpP, FRET peptide cleavage, 20 min; Potency, µM (series often up to 57.5 µM); actives 1.9% (n = 340,000); AID 651965, 2013; active = well fitted falling curve with a large enough effect; inconclusive = small, poorly fitted or top-dose-only effect; inactive = no such curve, though single readings can be large or run the other way; also: the source files actives as falling curves though it sought activators and does not explain the sign; nearly all actives have a fitted effect of over 65% in size
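Buffer: 100 mM Tris/HCl pH8, 100 mM KCl, 0.05% low protease BSA, 2.5% glycerol, 0.01% Tween-20. ClpP 10 microg/mL final; 20 min RT; delta FRET normalized to ADEP and DMSO controls.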
A number is an active result; n = inactive; u = inconclusive; x = no result given.

SMILES | Chronic BCR inh | hERG WT inh | LDHA block | ALOX12 inh | KCNH2 3.1 block | ClpP mod
Cc1ccc(NC(=O)C2CCN(C(=O)c3ccco3)CC2)cc1 | n | n | n | n | -85 | x
CN1C(=S)SC(N(O)C(=O)Nc2cccc3ccccc23)C1(C)C (centres undefined) | n | n | n | u | n | 32µM
CCN(CC)S(=O)(=O)NCc1ccccc1Cn1cccn1 | x | x | n | n | x | x
O=S(=O)(NNc1ccc(Cl)nn1)c1ccc(F)cc1 | n | n | n | 1.3µM | n | n
Cc1ccccc1NC(=O)C1(N(C)C(=O)Cc2nc(N)n[nH]2)CCCCC1 | x | x | n | n | x | x
CN(Cc1ccccc1)C(=O)C1CCN(Cc2cc3ccccc3n2Cc2ccccc2)CC1 | u | x | n | 45µM | x | n
COc1cc(NC(=O)c2ccccc2-c2ccccc2)cc(OC)c1OC | n | x | x | x | x | x
Cc1cc(C)c2cc3c(N)c(C(=O)N4CCc5ccccc5C4)sc3nc2c1 | n | n | n | n | n | n
Cc1ccc(/C=C/C(=O)c2c(C)nc3ccc(Cl)cc3c2-c2ccccc2)o1 | x | x | n | u | x | x
C=CCNC(=O)c1cc(-c2ccccc2C)nc2ccccc12 | x | x | n | u | x | x
COc1ccc2cc(C(N)=O)c(=Nc3ccccc3)oc2c1 | n | n | n | n | x | x
O=C(Cn1c(-c2cccs2)cc2ccccc21)N1CCN(c2ccc(F)cc2)CC1 | x | x | n | n | x | 35µM
CCN(CC)C(=O)CSc1nc2c(sc(=S)n2-c2ccccc2)c(=O)n1Cc1ccco1 | u | n | n | u | -78 | n
S=C(NCCCc1ccccc1)NC1CCCCC1 | u | n | n | 45µM | n | n
CC(=O)c1ccc(Nc2nc(-c3sc(C)nc3C)cs2)cc1 | x | -134 | n | n | n | u
Cc1ccccc1OCCC(=O)OCC(=O)Nc1ccc2[nH]c(=O)[nH]c2c1 | n | n | n | n | n | 32µM
CC(C)N1C(=O)C2(CCCC2)C1C(=O)NC1CCCC1 (centres undefined) | x | x | x | n | x | x
COc1ccc(NC(=O)CN(C)S(=O)(=O)c2ccc(C)cc2)c([N+](=O)[O-])c1 | n | -122 | n | n | n | n
CCCS(=O)(=O)N1CCCC1c1noc(CCC(=O)N2CCN(C)CC2)n1 (centres undefined) | x | x | x | n | x | x
COc1ccccc1CNC[C@@H]1C=C(C)[C@H](Cc2nc3c(C)cccc3[nH]2)C[C@H]1C(C)C | x | x | x | 56µM | x | x
Cn1c(CC2CCS(=O)(=O)C2)nnc1SCC(=O)Nc1ccc(-c2ccccc2)cc1 (centres undefined) | x | x | n | n | x | x
Cc1ccc(NC(=S)NCCC(c2ccccc2)c2ccccc2)c(C)c1 | u | n | n | u | n | n
Cc1ccc(C)c(S(=O)(=O)N2CCN(Cc3cccc4cccnc34)CC2)c1 | x | x | n | u | x | x
N#Cc1c(N2CCN(C(=O)C(=O)N3CCOCC3)CC2)nc(-c2ccccc2)c2c1CCCC2 | x | x | n | u | x | x
Fc1cccc(CCN2C(=S)NC[C@@H]2CC2CCCCC2)c1 | n | n | n | 40µM | n | n
SMILES | Chronic BCR inh | hERG WT inh | LDHA block | ALOX12 inh | KCNH2 3.1 block | ClpP mod
Cc1cc(N2CCOCC2)nc2ccccc12 | n | n | n | n | n | 25µM
Cc1ccc(C(=O)NC(=S)Nc2ccc(Oc3ccc(Cl)cc3)cc2)cc1 | n | n | n | 7.9µM | n | n
COc1ccc(/C=C/C(=O)NCc2cccnc2)cc1 | n | n | n | n | n | n
Cc1nnc(SCC(=O)NCCc2ccco2)c2nn(-c3ccc(Cl)cc3)c(C)c12 | x | x | n | 32µM | x | x
Cc1cc(C)cc(C(=O)N2CCN(C(=O)c3nnn4c3COC(c3ccccc3)C4)CC2)c1 (centres undefined) | x | x | x | n | x | x
COc1ccccc1CNC(=O)CCC(=O)N1CC(C)Sc2ccccc21 (centres undefined) | n | n | n | n | n | n
COC(=O)CN1C(c2cccc(Cl)c2)=Nc2ccc(Cl)cc2C1c1ccccc1 (centres undefined) | u | n | n | n | n | n
Cc1ccc(S(=O)(=O)c2nc(-c3ccco3)oc2SC(C)c2ccccc2)cc1 (centres undefined) | x | x | n | u | x | n
O=C1c2cnc3nc(SCc4ccc(Cl)cc4)nn3c2CC2c3ccccc3CCN12 (centres undefined) | u | n | n | n | n | 32µM
C[N+](C)(C)CC#CCCCCC#CC[N+](C)(C)C | x | x | n | u | x | x
Cc1ccc(C(C)Nc2ncccc2-c2nc(-c3cccc(C)c3)no2)cc1 (centres undefined) | x | x | n | u | x | x
Cn1nc(C(=O)OCc2nc(-c3ccccc3)no2)c2ccccc21 | x | x | n | u | x | x
CCCCC(CC)COc1ccc(C(C)=O)cc1 (centres undefined) | x | x | n | n | x | x
COC(=O)c1cc2ccccc2cc1OS(=O)(=O)c1ccc(C)cc1C | x | x | n | n | x | x
CC(C)c1nc(C2Cc3ccccc3N2C(=O)C2CC2)no1 (centres undefined) | x | x | x | n | x | x
N#Cc1c(-c2ccco2)cc(-c2ccc(F)cc2)nc1N | u | n | n | 5.62µM | n | 35.5µM
O=C(N/N=C/c1cccc(F)c1)c1cc(-c2ccco2)nc2ccccc12 | n | n | n | n | n | 32µM
Cc1cc(C(=O)N2CCC(c3noc(-c4ccccc4)n3)C2)n[nH]1 (centres undefined) | x | x | x | n | x | x
CCCC[C@@H]1CNC(=S)N1CCC12CC3CC(CC(C3)C1)C2 | n | n | n | 35µM | n | n
CCN(CC)C(=O)CSc1nc2ccc(NC(=O)c3ccc(C)cc3)cc2s1 | x | x | n | u | x | x
O=C(CSC1=Nc2ccccc2C2CC=NN12)Nc1ccc2c(c1)OCO2 (centres undefined) | n | n | n | n | n | n
CCCN(CC1CCOC1)C(=O)c1ccc(C(F)(F)F)cc1 (centres undefined) | x | x | x | n | x | x
O=C(Nc1ccccc1)Nc1ccccc1 | x | n | n | n | n | n
CCCN1C(=O)/C(=C/c2ccc(N3CCCC3)c(C)c2)NC1=S | n | n | n | n | u | n
O=C(Nc1cccc(-c2cccc(Cl)c2)c1)C1CCN(Cc2ccccn2)CC1 | u | u | n | u | -72 | n
CC(C)CCNC(=O)c1c[nH]c2ccc(S(=O)(=O)N3CCC4(CC3)OCCO4)cc2c1=O | n | n | n | n | n | u
Cc1[nH]c(=O)c(C#N)c2c1CCCC2 | n | n | n | n | n | 28µM
NC(=O)c1c(NC(=O)c2ccccc2)sc2c1CCC2 | n | n | n | u | n | x
Cc1ccc(NC(=S)N/N=C2/CCCCc3ccccc32)cc1 | n | n | n | 32µM | n | n
